Experimental findings from PubChem BioAssay (NCI) are described below.

Among the test systems are DU-145 prostate; K-562 leukemia; MALME-3M melanoma; MDA-MB-231 breast; RXF 393 renal; SF-268 CNS; SF-295 CNS; SF-539 CNS; UACC-257 melanoma; M14 melanoma; HCT-15 colon; HT29 colon; SNB-75 CNS; SNB-19 CNS; U251 CNS; PC-3 prostate; SK-MEL-5 melanoma; UACC-62 melanoma; LOX IMVI melanoma; SK-MEL-28 melanoma.
Holding throughout (assay): NCI-60 one-dose screen, 48 h (100 = growth as untreated, 0 = no growth, -100 = all killed)
Conditions in all cases: 10 µM unless noted

SMILES strings stand for the structures. Where “and” joins values, the source holds several entries; their conditions need not be identical. Equal values may be shown once. The panel holds about 83,000 compounds, 20% with a hit somewhere; the sample as a whole holds those more often.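 The test compound was applied at a single concentration to cells in 96-well plates for 48 hours, and percent growth was recorded.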 A number with no mark means an inactive call. Calls of active or inactive are those of the source. The calls were made as follows: active = growth percent below 10; inactive = the rest.

In the case of `O=C(Cn1c(-c2ccccc2)nc2ccccc21)N=Nc1c(O)[nH]c2ccc(Cl)cc12`, the growth with DU-145 prostate was 6.32% (active); in the assay with K-562 leukemia, 10.6%; in the assay with MALME-3M melanoma, 5.8% (active); in the assay with MDA-MB-231 breast, -42% (active); in the assay on RXF 393 renal it was -63.8% (active); in the assay with SF-268 CNS, 7.18% (active). Besides, the growth in the assay on SF-295 CNS is -40% (active); with SF-539 CNS, -46.6% (active); in the assay with UACC-257 melanoma, 36.5%; with M14 melanoma, 14.9%; in the assay on HCT-15 colon it was 7.61% (active); in the assay with HT29 colon, 2.44% (active). The growth in the assay with SNB-75 CNS was -49.5% (active); in the assay with SNB-19 CNS, -4.56% (active); with U251 CNS, 13.4%; with PC-3 prostate, 21.7%; with SK-MEL-5 melanoma it was 10.7%; with UACC-62 melanoma, -2.77% (active). Further, the growth in the assay with LOX IMVI melanoma was 8.05% (active); in the assay with SK-MEL-28 melanoma it was -51% (active).
With `CN1CCN(c2ccc3c4c(cccc24)C(=O)N(c2cccc(-c4nn(-c5ccccc5)cc4-c4nc5ccccc5s4)c2)C3=O)CC1`, the growth was 58.4% in the assay on DU-145 prostate; -57.6% (active) with K-562 leukemia; 74.4% in the assay on MALME-3M melanoma; 33.7% in the assay on MDA-MB-231 breast; 72.9% in the assay with RXF 393 renal; 100% in the assay on SF-268 CNS. The growth in the assay with SF-295 CNS is 112%; in the assay with SF-539 CNS, 81.6%; with UACC-257 melanoma, 119%; in the assay on M14 melanoma, 90.6%; in the assay on HCT-15 colon, 10.2%; in the assay on HT29 colon it was 45.6%. Besides, the growth in the assay on SNB-75 CNS is 81.9%; in the assay with SNB-19 CNS, 82.9%; in the assay on U251 CNS it was 67.9%; with PC-3 prostate, 90.6%; with SK-MEL-5 melanoma it was 90.3%; with UACC-62 melanoma it was 119%. The growth was 96.6% in the assay on LOX IMVI melanoma and 51.6% in the assay on SK-MEL-28 melanoma.
As for `S=C(NCCc1ccccc1)Nc1ccc(OCc2nc3ccc(Cl)cc3[nH]2)cc1`, the growth in the assay with DU-145 prostate was 37.3%; in the assay with K-562 leukemia it was 10.1%; in the assay on MALME-3M melanoma, 56.5%; in the assay on MDA-MB-231 breast, 9.6% (active); in the assay with RXF 393 renal it was -12.6% (active); in the assay on SF-268 CNS it was 52.8%. Also, the growth in the assay with SF-295 CNS is 60.4%; with SF-539 CNS, 17.8%; with UACC-257 melanoma, 74.1%; in the assay with M14 melanoma it was 46.7%; in the assay with HCT-15 colon, 4.3% (active); in the assay with HT29 colon, 32.2%. For the same molecule, the growth in the assay with SNB-75 CNS was 33.4%; in the assay on SNB-19 CNS it was 46.7%; in the assay on U251 CNS it was 16%; in the assay on PC-3 prostate it was 39.8%; in the assay on SK-MEL-5 melanoma it was 40.8%; with UACC-62 melanoma it was 34.5%. The growth is -46.3% (active) with LOX IMVI melanoma and 48% in the assay with SK-MEL-28 melanoma.
In the case of `O=C(NN1C(=O)/C(=C/C=C/c2ccc([N+](=O)[O-])o2)SC1=S)c1ccc(O)cc1`, the growth in the assay on DU-145 prostate was -100% (active); in the assay on K-562 leukemia, 0.602% (active); with MALME-3M melanoma, -97.9% (active); with MDA-MB-231 breast, -95.9% (active); in the assay with RXF 393 renal, -86.2% (active); in the assay on SF-268 CNS, -74.3% (active). Further, the growth in the assay on SF-295 CNS was -85.6% (active); in the assay with SF-539 CNS, -100% (active); in the assay on UACC-257 melanoma it was -90.4% (active); in the assay with M14 melanoma it was -81.9% (active); in the assay on HCT-15 colon, -73% (active); in the assay on HT29 colon it was -67.7% (active). Moreover, the growth was -65.1% (active) with SNB-75 CNS; -100% (active) in the assay on SNB-19 CNS; -91.4% (active) with U251 CNS; -67.2% (active) in the assay on PC-3 prostate; -100% (active) with SK-MEL-5 melanoma; -99.3% (active) in the assay with UACC-62 melanoma. Further, the growth in the assay with LOX IMVI melanoma is -84.8% (active); in the assay with SK-MEL-28 melanoma it was -100% (active).
Consider `CC(=O)Nc1cccc(-n2c(COc3ccc(I)cc3)nc3ccccc32)c1`, for which the growth with DU-145 prostate is 99.4% and 101%; in the assay with K-562 leukemia, 67.5% and 104%; in the assay with MALME-3M melanoma, 86.9% and 106%; in the assay with MDA-MB-231 breast, 70.7% and 109%; in the assay with RXF 393 renal, 80.7% and 107%; in the assay with SF-268 CNS, 81% and 99.1%. Moreover, the growth in the assay with SF-295 CNS was 79.1% and 101%; in the assay on SF-539 CNS, 84.5% and 107%; with UACC-257 melanoma, 112% and 106%; in the assay on M14 melanoma it was 102% and 115%; with HCT-15 colon, 69.6% and 108%; in the assay on HT29 colon, 105% and 119%. Moreover, the growth in the assay on SNB-75 CNS is 57.8% and 93.3%; with SNB-19 CNS, 93.5% and 103%; in the assay with U251 CNS, 81.8% and 105%; in the assay on PC-3 prostate, 63.3% and 107%; with SK-MEL-5 melanoma, 74.1% and 104%; in the assay with UACC-62 melanoma, 61.4% and 97.8%. Besides, the growth was 85.3% and 107% in the assay on LOX IMVI melanoma; 107% and 116% in the assay with SK-MEL-28 melanoma.
On to `Cc1nc2sccn2c1-c1nnc(SCC(C)C)o1`, for which the growth with DU-145 prostate was 99.1%; with K-562 leukemia, 52.7%; in the assay on MALME-3M melanoma, 97.8%; with MDA-MB-231 breast, 87.1%; with RXF 393 renal it was 104%; in the assay on SF-268 CNS, 88.5%. For the same molecule, the growth is 86.1% with SF-295 CNS; 93.3% in the assay with SF-539 CNS; 98.7% with UACC-257 melanoma; 99.9% in the assay on M14 melanoma; 77.2% in the assay on HCT-15 colon; 79.9% in the assay with HT29 colon. For the same molecule, the growth was 73.7% in the assay on SNB-75 CNS; 78.7% with SNB-19 CNS; 78.2% in the assay on U251 CNS; 83.1% in the assay with PC-3 prostate; 89.4% in the assay on SK-MEL-5 melanoma; 77.2% with UACC-62 melanoma. Besides, the growth in the assay on LOX IMVI melanoma is 91.3%; in the assay with SK-MEL-28 melanoma it was 104%.
